# Data: the supplement of paper PMC9801561
# ± gives the standard deviation of the averaged measurements.
# Key:
# [1] = system: Escherichia coli Nissle 1917; experiment: area under OmniLog respiration curve over 48 h (OmniLog units x h); higher = more growth / nutrient utilisation; extreme values may be limits of the assay; conditions: incubation: 48 h, 37 °C
# [2] = system: Escherichia coli Nissle 1917; experiment: DuctApe activity index of respiration/growth curve (0 no growth to 9 maximum) (index 0-9); higher = more growth / nutrient utilisation, active = 3 or more; extreme values may be limits of the assay; conditions: incubation: 48 h, 37 °C
# [3] = nutrient role: C-Source, carbohydrate
# [4] = nutrient role: C-Source, alcohol
# [5] = nutrient role: N-Source, inorganic
# [6] = nutrient role: sole phosphorus source (pyruvate carbon)
# [7] = nutrient role: sole nitrogen source (pyruvate carbon)
# [8] = nutrient role: C-Source, carboxylic acid
# 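Throughout, for DuctApe activity index of respiration/growth curve (0 no growth to 9 maximum): biolog PM4 phosphorus and sulfur plates, tetrazolium violet dye reduction read in the OmniLog every 15 min, kinetic curves scored by DuctApe, each plate run in triplicate.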
compound,measurement,setting,value
CO[C@H]1O[C@H](CO)[C@H](O)[C@H](O)[C@H]1O [a-Methyl-D-Galactoside],area under OmniLog respiration curve,[1]; [3],8070 ± 460
same,DuctApe activity index,[2]; [3],8 (active)
OC[C@@H](O)[C@@H](O)[C@H](O)[C@H](O)CO [D-Mannitol],area under OmniLog respiration curve,[1]; [3],7850 ± 650
same,DuctApe activity index,[2]; [3],7.67 (active)
"CC(O)C(C)O (stereo not given) [2,3-Butanediol]",area under OmniLog respiration curve,[1]; [4],20.2 ± 16
same,DuctApe activity index,[2]; [4],0 (inactive)
O=NO [Nitrite],area under OmniLog respiration curve,[1]; [5],122 ± 150
same,DuctApe activity index,[2]; [5],0.667 (inactive)
OC[C@@H](O)[C@H](O)[C@H](O)[C@@H](O)CO [Dulcitol],area under OmniLog respiration curve,[1]; [3],3230 ± 100
same,DuctApe activity index,[2]; [3],6 (active)
C[N+](C)(C)CCOP(=O)(O)O [Phosphoryl Choline],area under OmniLog respiration curve,[1]; [6],8840 ± 430
same,DuctApe activity index,[2]; [6],8.67 (active)
O=c1[nH]c(=O)c2nc[nH]c2[nH]1 [Xanthine],area under OmniLog respiration curve,[1]; [7],2650 ± 1100
same,DuctApe activity index,[2]; [7],4 (active)
O=C(O)Cc1ccc(O)cc1 [p-Hydroxyphenyl Acetic acid],area under OmniLog respiration curve,[1]; [8],40.5 ± 54
same,DuctApe activity index,[2]; [8],0 (inactive)
CO[C@@H]1O[C@H](CO)[C@@H](O)[C@H](O)[C@H]1O [b-Methyl-D-Glucoside],area under OmniLog respiration curve,[1]; [3],6700 ± 470
same,DuctApe activity index,[2]; [3],7.33 (active)
C/C(=C/C(=O)O)C(=O)O [Citraconic acid],area under OmniLog respiration curve,[1]; [8],4.72
same,DuctApe activity index,[2]; [8],0 (inactive)
Nc1ncnc2c1ncn2[C@H]1C[C@H](O)[C@@H](CO)O1 [2`-Deoxyadenosine],area under OmniLog respiration curve,[1]; [3],8940 ± 560
same,DuctApe activity index,[2]; [3],8.67 (active)
O=P(O)(O)O [Phosphate],area under OmniLog respiration curve,[1]; [6],9750 ± 430
same,DuctApe activity index,[2]; [6],9 (active)
CO[C@@H]1O[C@H](C(=O)O)[C@@H](O)[C@H](O)[C@H]1O [b-Methyl-D-Glucuronic acid],area under OmniLog respiration curve,[1]; [8],6620 ± 580
same,DuctApe activity index,[2]; [8],7.33 (active)
O=c1ccn(C2OC(COP(=O)(O)O)C(O)C2O)c(=O)[nH]1 (stereo not given) [Uridine 5`-Monophosphate],area under OmniLog respiration curve,[1]; [6],8960 ± 820
same,DuctApe activity index,[2]; [6],8.67 (active)
O=C(O)[C@@H](O)[C@H](O)[C@H](O)[C@@H](O)C(=O)O [Mucic acid],area under OmniLog respiration curve,[1]; [8],8240 ± 630
same,DuctApe activity index,[2]; [8],8.33 (active)
Nc1ncnc2c1ncn2[C@@H]1O[C@H](COP(=O)(O)O)[C@@H](O)[C@H]1O [Adenosine 5`-Monophosphate],area under OmniLog respiration curve,[1]; [6],9380 ± 770
same,DuctApe activity index,[2]; [6],8.67 (active)
N[C@H](CCC(=O)O)C(=O)O [D-Glutamic acid],area under OmniLog respiration curve,[1]; [7],57.1 ± 89
same,DuctApe activity index,[2]; [7],0.667 (inactive)
Nc1ncnc2c1ncn2[C@@H]1O[C@H](CO)[C@@H](O)[C@H]1OP(=O)(O)O [Adenosine 2`-Monophosphate],area under OmniLog respiration curve,[1]; [6],9880 ± 610
same,DuctApe activity index,[2]; [6],9 (active)
NC(=O)CCC(=O)O [Succinamic acid],area under OmniLog respiration curve,[1]; [8],9.14 ± 6
same,DuctApe activity index,[2]; [8],0 (inactive)
O=P(O)(O)O[C@H]1O[C@H](CO)[C@@H](O)[C@H](O)[C@@H]1O [D-Mannose-1-Phosphate],area under OmniLog respiration curve,[1]; [6],9100 ± 340
same,DuctApe activity index,[2]; [6],9 (active)
